Assay [1] is described as follows: qHTS of pediatric cancer cell lines to identify multiple opportunities for drug repurposing: Primary screen for RD cells (AID 1347104). Note: nearly all actives have a fitted effect of over 55% in size. Note: potency is the fitted concentration of half-maximal effect. The essentials:
(§1)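 CRCs from 8- or 11-point titrations (lowest final 0.59 nM NPC, 0.78 nM MIPE). Cell viability: CellTiter-Glo after 48 h incubation, 15 min room-temperature development, luminescence imaging.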

Assay [2] is described as follows: qHTS of pediatric cancer cell lines to identify multiple opportunities for drug repurposing: Primary screen for MG 63 (6-TG R) cells (AID 1347105). Note: nearly all actives have a fitted effect of over 50% in size. Note: potency is the fitted concentration of half-maximal effect. The essentials:
as §1
(In general: qHTS replaces the single test concentration by a dilution series.)

Assay [3] in a line: qHTS of pediatric cancer cell lines to identify multiple opportunities for drug repurposing: Primary screen for control Hh wild type fibroblast cells (AID 1347106).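 Note: series mostly up to about 46 µM; a drop in luminescence marks cytotoxicity and a rise apparent proliferation; nearly all actives have a fitted effect of over 55% in size.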 The method, boiled down: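 Cells (500-1,000/well) in growth media were settled 5 h at 37 degrees C, then given compounds for 48 h. Viability was read as CellTiter-Glo luminescence. Primary runs used MIPE at 11 points (0.78 nM-46 µM) and NPC at 8 points (0.59 nM-46 µM); follow-ups used 11 points.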

The nature of assay [4]: qHTS of pediatric cancer cell lines to identify multiple opportunities for drug repurposing: Primary screen for Rh41 cells (AID 1347108). Note: nearly all actives have a fitted effect of over 70% in size. Note: potency is the fitted concentration of half-maximal effect. The method, boiled down:
as §1

Assay [5] in a line: qHTS of pediatric cancer cell lines to identify multiple opportunities for drug repurposing: Primary screen for Rh30 cells (AID 1347107). Note: nearly all actives have a fitted effect of over 75% in size. Note: potency is the fitted concentration of half-maximal effect. The essentials: (§2)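 Viability after 48 h compound treatment at 37C, 500-1,000 cells/well, read as ATP luminescence with CellTiter-Glo. Primary screens used 11-point (MIPE, 0.78 nM-46 µM) or 8-point (NPC, 0.59 nM-46 µM) final concentrations; follow-up screens used 11-point dilutions.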

A short description of assay [6]: qHTS of pediatric cancer cell lines to identify multiple opportunities for drug repurposing: Confirmatory screen for A673 cells (AID 1347110). Note: nearly all actives have a fitted effect of over 65% in size. Note: potency is the fitted concentration of half-maximal effect. The method, boiled down: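 Concentration-response curves came straight from titrations: 11 points (0.78 nM to 46 µM) for MIPE and several concentrations (0.59 nM to 46 µM) for NPC in primary, 11 points in follow-up. Readout: ATP luminescence at 48 h.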

A short description of assay [7]: qHTS of pediatric cancer cell lines to identify multiple opportunities for drug repurposing: Confirmatory screen for SK-N-MC cells (AID 1347111).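 Note: potency is the fitted concentration of half-maximal effect; cells exposed to compound for 48 h before the readout; nearly all actives have a fitted effect of over 70% in size.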 The method, boiled down:
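SK-N-MC cells at 500-1,000 cells/well in growth media were pre-incubated 5 h, then exposed to compounds at 11-point dilutions for 48 h at 37 degrees C, 5% CO2. Viability was read as CellTiter-Glo luminescence.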

Assay [8] is described as follows: qHTS of pediatric cancer cell lines to identify multiple opportunities for drug repurposing: Confirmatory screen for BT-12 cells (AID 1347112). Note: nearly all actives have a fitted effect of over 55% in size. Note: potency is the fitted concentration of half-maximal effect. The essentials:
as §2

Assay [9] is described as follows: qHTS of pediatric cancer cell lines to identify multiple opportunities for drug repurposing: Confirmatory screen for DAOY cells (AID 1347114). Note: nearly all actives have a fitted effect of over 65% in size. Note: potency is the fitted concentration of half-maximal effect. The essentials:
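Viability measured as metabolically active cells via CellTiter-Glo luminescence following 48 hours of compound exposure, 11-point dilutions in confirmatory testing. 500-1,000 cells/well plated 5 hours before dosing; controls were DMSO and 2.3 µM bortezomib.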

Assay [10] in a line: qHTS of pediatric cancer cell lines to identify multiple opportunities for drug repurposing: Confirmatory screen for NB1643 cells (AID 1347109). Note: nearly all actives have a fitted effect of over 45% in size. Note: potency is the fitted concentration of half-maximal effect. The essentials: as §2

Inconclusive results are not listed. The source made the active and inactive calls. Calls come from the whole dose curve; as a rule, active = well fitted curve in the direction sought with a large enough effect; inconclusive = small, poorly fitted or top-dose-only effect, or another doubt; inactive = no such curve, though single readings can be large; an effect the other way counts as inactive or inconclusive.

Consider `CCNC(=O)C[C@@H]1N=C(c2ccc(Cl)cc2)c2cc(OC)ccc2-n2c(C)nnc21`, for which the Potency was 1.18 µM (active) in assay [1], 0.469 µM (active) in [2] and 5.9 µM (active) in assay [4]. In addition, the Potency result in assay [3] was “inactive”.

As for `O=S(=O)(c1ccc(Cl)cc1)c1ccc(Cl)cc1`, the Potency entry in assay [1], in assay [2], in assay [5] and in assay [4] was “inactive” each time.

Regarding `COC(=O)c1cncn1C(C)c1ccccc1` (stereo unspecified), the Potency result in [1], in [2], in assay [5] and in assay [4] was “inactive” throughout.

As for `O=[N+]([O-])c1cc([N+](=O)[O-])c2ccccc2c1`, the Potency entry in [1], in [2], in assay [3], in [5] and in assay [4] was “inactive” throughout.

As for `C[C@]12CCC(=O)C(O)=C1CC[C@@H]1[C@H]3CCC(=O)[C@@]3(C)CC[C@@H]12`, the Potency result in assay [1], in assay [2] and in [5] was “inactive” each time.

For the compound `O=C(O)CCCOc1ccc(Cl)cc1Cl`, the Potency entry in assay [1], in assay [2], in [3], in assay [5], in assay [4] and in [6] was “inactive” each time. Further, the Potency entry in assay [8] and in assay [9] was “inactive” throughout. The Potency in assay [7] is 43.4 µM (active).

On to `CN(C)NC(=O)CCC(=O)O`, for which the Potency result in [1], in assay [2] and in [5] was “inactive” each time.

Turning to `O=[N+]([O-])c1c(Cl)c(Cl)cc(Cl)c1Cl`, the Potency result in [1], in assay [2], in [3], in assay [5], in assay [4] and in assay [8] was “inactive” in each case. Also, the Potency result in [9] is “inactive”. Besides, the Potency in assay [7] was 38 µM (active).

With `CCC(=O)OC1CCC2C3CCC4=CC(=O)CC[C@@]4(C)C3CC[C@]12C` (stereo partly specified), the Potency result in assay [1], in assay [2], in assay [3], in assay [5], in assay [4] and in [10] was “inactive” each time. The Potency entry in [6], in [8] and in [9] was “inactive” throughout.

As to `CCOC(=O)Nc1ccc(NCc2ccc(F)cc2)cc1N`, the Potency in assay [1] is 26.4 µM (active). For the same compound, the Potency result in assay [2] and in assay [5] was “inactive” in each case.

With `C[C@]12CC[C@H]3[C@@H](CCC4=CC(=O)CC[C@@]43C)[C@H]1CC[C@H]2O`, the Potency entry in [1], in [3], in assay [5] and in assay [4] was “inactive” each time.

On to `CN1[C@H]2CC(O)C[C@H]1[C@H]1O[C@H]12` (stereo partly specified), for which the Potency in assay [1] was 33.2 µM (active); in assay [5], 23.5 µM (active); in assay [4], 23.5 µM (active). Moreover, in assay [3], the Potency entry is “inactive”.

As for `CCNC(=O)CC1N=C(c2ccc(Cl)cc2)c2cc(OC)ccc2-n2c(C)nnc21` (stereo unspecified), in assay [1], the Potency was 5.9 µM (active). In assay [3], the Potency entry was “inactive”.

For `COCC1(CO)C(=O)C2CCN1CC2` (stereo unspecified), the Potency entry in assay [1] is “inactive”. Further, the Potency in assay [2] was 18.7 µM (active); in [4], 20.9 µM (active).

Regarding `C[C@@H]1O[C@@H](O[C@@H]2C=C3CC[C@@H]4[C@@H](CC[C@]5(C)[C@H](c6ccc(=O)oc6)CC[C@@]45O)[C@@]3(C)CC2)[C@H](O)[C@H](O)[C@H]1O`, the Potency is 0.0074 µM (active) in assay [1]; 0.0047 µM (active) in assay [2]; 0.0235 µM (active) in assay [4]; 82.7 nM (active) in [10]; 52.2 nM (active) in assay [6]; 0.0329 µM (active) in assay [7]. For the same compound, the Potency is 41.4 nM (active) in [8] and 7.4 nM (active) in [9].

As to `C=CC(=O)NCNC(=O)C=C`, the Potency result in assay [1], in assay [3], in [5] and in [4] was “inactive” each time.

As for `CC(N[C@H]1C[C@H]1c1ccccc1)c1ccc2c(c1)OCCO2` (stereo partly specified), the Potency result in [1], in assay [3], in assay [5] and in assay [4] was “inactive” in each case.

In the case of `CC(C)Oc1cccc(NC(=O)c2ccccc2C(F)(F)F)c1`, the Potency result in assay [1], in assay [2], in [5] and in [4] was “inactive” each time.

For the compound `O=C(Nc1ccccc1-c1ccc(Cl)cc1)c1cccnc1Cl`, the Potency result in assay [1], in assay [2], in assay [5] and in [4] was “inactive” throughout.

With `O=C1CCC[C@@H]2[C@H]3CCCN4CCC[C@@H](CN12)[C@@H]34`, the Potency entry in assay [1], in assay [3], in assay [5] and in assay [4] was “inactive” in each case.

Take `Nc1c(Cl)c(Cl)c(Cl)c(Cl)c1Cl`: the Potency result in [1], in assay [2], in assay [5] and in assay [4] was “inactive” throughout.

As for `CCCCC(CC)COC(=O)c1ccccc1C(=O)OCC(CC)CCCC` (stereo unspecified), the Potency entry in assay [1], in [2], in [5] and in assay [4] was “inactive” each time.

For `CC(=CCCC1=CCC(C2=CC(=O)OC2O)OC1O)CCC1=C(C)CCCC1(C)C` (stereo unspecified), the Potency result in assay [1], in [3] and in [5] was “inactive” in each case.

Take `C[C@]12CC[C@@H]3[C@@H](CCC4=CC(=O)CC[C@@H]43)[C@@H]1CC[C@@H]2OC(=O)CCc1ccccc1`: the Potency entry in [1], in assay [3], in assay [5] and in [4] was “inactive” in each case.

For `Cc1[nH]nc2ccc(-c3cncc(OC[C@@H](N)Cc4c[nH]c5ccccc45)c3)cc12`, the Potency was 1.48 µM (active) in [1]; 2.35 µM (active) in [2]; 14.8 µM (active) in assay [5]; 2.64 µM (active) in assay [4]; 737 nM (active) in assay [10]; 1470 nM (active) in [6]. Besides, the results for the Potency in assay [7] and in [8] were 1.47 µM (active) and 4140 nM (active), respectively.

On to `CC1=C(C(=O)O)N2C(=O)[C@@H](N)[C@H]2SC1`, for which the Potency result in assay [1], in [3], in [5] and in assay [4] was “inactive” in each case.

For `c1cc2c(cc1[C@H]1OC[C@H]3[C@H]1CO[C@H]3c1ccc3c(c1)OCO3)OCO2`, the Potency result in assay [1], in [3], in [5] and in [4] was “inactive” each time.

As for `Cc1c(C(=O)c2cccc3ccccc23)c2cccc3c2n1[C@H](CN1CCOCC1)CO3`, the Potency was 29.6 µM (active) in [1], 23.5 µM (active) in [2] and 20.9 µM (active) in assay [4].

Consider `CCOC(=O)c1c(C(C#N)=CN)c2ccc(Cl)c(Cl)c2n1C`, for which the Potency result in assay [1] and in [3] was “inactive” each time.

Take `CC[C@@]1(O)C(=O)OCc2c1cc1n(c2=O)Cc2cc3ccccc3nc2-1`: the Potency in [1] was 0.743 µM (active); in assay [2], 0.059 µM (active); in assay [4] it was 0.209 µM (active); in assay [10], 131 nM (active); in [6], 46.5 nM (active); in [7] it was 0.0293 µM (active). In addition, the Potency in assay [8] is 827 nM (active); in [9] it was 4650 nM (active).

Take `c1cc2ccc3cccc4ccc(c1)c2c34`: the Potency entry in [1], in assay [3], in [5] and in assay [4] was “inactive” throughout.

For `C[C@]12CC[C@H](O)CC1=CC[C@H]1[C@H]3CCC(=O)[C@@]3(C)CC[C@@H]12`, the Potency result in assay [1] and in [3] was “inactive” throughout.

As to `COC[C@H]1OC(=O)c2coc3c2[C@@]1(C)C1=C(C3=O)[C@@H]2CC[C@H](O)[C@@]2(C)C[C@@H]1OC(C)=O`, the Potency was 14.8 µM (active) in [1], 1.87 µM (active) in assay [2] and 11.8 µM (active) in [4].

Values taken from PubChem BioAssay (NCATS).
